Bioassay records: PubChem BioAssay, The Scripps Research Institute Molecular Screening Center
An excerpt weighted towards active compounds, which were near 3.3% of everything screened.
TLR9-MyD88 inh: inhibitors of TLR9-MyD88 association in cells, primary screen, cell-based, CHO, BLA complementation, fluorescence; inhibition, % at 4.98 µM; actives 0.21% (n = 340,000); Toll-like receptor 9 (Homo sapiens) + Myeloid differentiation primary response protein …; CCF4 FRET ratio;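 active = inhibition above the mean over all tested compounds plus 3 SD, cut at about 21% in these data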;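 also: 0% = DMSO only wells and 100% = clavulanate BLA inhibitor control wells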
ABHD5-PLIN5 inh: ABHD5-PLIN5 interaction inhibitors, primary screen, cell lysate, split luciferase complementation, luminescence | Split G. princeps luciferase complementation, 4 h | inhibition, % at 4 µM | Perilipin-5 (Homo sapiens) + 1-acylglycerol-3-phosphate O-acyltransferase ABHD5 (Homo … | actives 0.78% (n = 360,000);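 active = inhibition above the mean inhibition across every tested compound plus 3 SD, cut at about 22% in these data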;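 also: 0% = DMSO only wells and the 100% control is not disclosed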
TLR4-MyD88 BLA: inhibitors of TLR4-MyD88 association in cells, primary screen, cell-based, HeLa CL3-4, BLA complementation, FRET ratio; inhibition, % at 8.4 µM; actives 0.18% (n = 200,000); Toll-like receptor 4 (Homo sapiens) + Myeloid differentiation primary response protein …; HeLa CL3-4 TLR4/MyD88 BLA complementation; in the data active = inhibition above about 25%;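 also: 0% = vehicle and 100% = reference inhibitor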
rCAG RNA binder: binders of r(CAG) RNA repeats, primary screen, biochemical, fluorescence; r(CAG) RNA repeat, TO-PRO-1 dye displacement fluorescence; inhibition, % at 3 µM; actives 1.3% (n = 370,000); AID 651821, 2012;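 active = inhibition above the plate cutoff, the mean of all test compounds on that plate plus 3 SD, cut at about 35% in these data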;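 also: 0% = DMSO alone and 100% = 100 µM mitoxantrone as full dye displacement; higher means more dye released from RNA so lower well fluorescence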
PRMT1 inh: PRMT1 methyltransferase inhibitors, primary screen, biochemical, fluorescence polarization; Protein arginine N-methyltransferase 1 (Homo sapiens), Q99873; recombinant PRMT1, activity-based probe fluorescence polarization; inhibition, % at 2.79 µM; actives 1.3% (n = 370,000); AID 652257, 2013;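 active = inhibition above about 21% made by adding two undisclosed values, limit read from the data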
NOD2-RIPK2 inh: NOD2-RIPK2 binding disruptors in cells, primary screen, fluorescence, CHO cells, BLA complementation | Receptor-interacting serine/threonine-protein kinase 2 (Homo sapiens), O43353 | CCF4 ratio | inhibition, % at 4.98 µM | actives 0.38% (n = 360,000) | AID 624267, 2012; in the data active = inhibition above about 21%;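 also: 0% = vehicle only and 100% = reference blocker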
Target sequence (O43353 whole entry, looked up): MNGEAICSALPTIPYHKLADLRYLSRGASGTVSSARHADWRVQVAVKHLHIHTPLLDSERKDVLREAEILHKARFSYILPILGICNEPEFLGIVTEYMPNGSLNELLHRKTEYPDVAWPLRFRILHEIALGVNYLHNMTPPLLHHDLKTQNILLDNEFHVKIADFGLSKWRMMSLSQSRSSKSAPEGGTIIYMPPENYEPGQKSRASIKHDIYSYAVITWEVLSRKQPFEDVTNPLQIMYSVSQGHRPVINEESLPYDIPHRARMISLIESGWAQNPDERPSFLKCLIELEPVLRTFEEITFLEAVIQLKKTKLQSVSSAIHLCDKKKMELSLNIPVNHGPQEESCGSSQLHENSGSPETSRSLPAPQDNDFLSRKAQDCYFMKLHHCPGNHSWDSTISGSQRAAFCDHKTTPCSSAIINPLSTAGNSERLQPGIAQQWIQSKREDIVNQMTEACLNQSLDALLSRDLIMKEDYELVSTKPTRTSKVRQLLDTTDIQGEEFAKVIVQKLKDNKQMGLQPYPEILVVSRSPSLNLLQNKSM
PRMT1 inh conf: PRMT1 methyltransferase inhibitors, confirmation, biochemical, fluorescence polarization, triplicate; shares compounds with PRMT1 inh; recombinant His-PRMT1, activity-based probe fluorescence polarization; inhibition, % at 2.79 µM; actives 42% (n = 3,300);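 active = mean inhibition across replicates above the hit cutoff derived for the earlier primary screen, cut at about 22% in these data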
Active calls of the source: *; / = not tested or not shown.

SMILES | TLR9-MyD88 inh | ABHD5-PLIN5 inh | TLR4-MyD88 BLA | rCAG RNA binder | PRMT1 inh | NOD2-RIPK2 inh | PRMT1 inh conf
O=C(NCCc1ccccc1)OCc1cn(-c2cccc(Cl)c2)nn1 | / | / | / | 2.8 | 3.4 | / | /
CCOC(=O)c1c(/N=C/c2cccc([N+](=O)[O-])c2O)sc(C)c1C | -2.5 | -7.6 | 0.6 | 12.1 | 28.2* | -6.0 | -0.7
Cc1ccc(-c2ccc(=O)n(CC(=O)NCCN(CC(C)C)CC(C)C)n2)cc1 | 5.7 | 1.7 | / | -4.4 | -1.3 | 4.0 | /
Cn1c(SCC(=O)Nc2ccc(Br)cc2)nc(O)cc1=O | -16.8 | -4.6 | / | 13.0 | -2.9 | -14.6 | /
S=c1[nH]c(-c2ccc(Cl)cc2)cs1 | 3.1 | -12.7 | 1.1 | 5.9 | 30.6* | -12.1 | 54.3*
CCOC(=O)c1ccc(N2CCOCC2)c(NC(=O)c2c(-c3ccccc3)noc2C)c1 | / | 4.1 | / | -0.5 | -0.9 | -2.4 | /
Cc1ccc(NC(=O)CSc2ncc3ccccn23)cc1C | -5.2 | -3.4 | 3.2 | -0.5 | 28.0* | -7.6 | 19.2
CCC(=O)/C=C1/Sc2ccc(OC)cc2N1CCO | 5.1 | 7.8 | 1.8 | -4.3 | -0.5 | 2.7 | /
CC1(C(=O)NCc2ccc(C(F)(F)F)cc2)CCN1C1Cc2ccccc2C1 (stereo not given) | / | 2.5 | / | -0.4 | 0.5 | 1.6 | /
O=C(CSC1=NCCN1)NC(c1ccccc1)c1ccccc1 | 0.6 | 2.3 | -0.9 | 2.7 | 41.2* | 1.5 | 26.3*
CC(=NNC(=O)c1cc(C)nc2ccccc12)c1ccc(N2CCOCC2)cc1 | 6.4 | 1.9 | / | 4.1 | -1.6 | 11.1 | /
O=C(CSC1=NCCN1)Nc1cccc([N+](=O)[O-])c1 | -1.7 | -5.9 | -11.1 | 2.3 | 33.9* | -7.0 | 15.9
COCCCn1c(=NC(=O)c2ccccc2)c(C#N)cc2c(=O)n3cccc(C)c3nc21 | -16.1 | 6.0 | / | -9.4 | 31.2* | -11.6 | -4.7
COc1cccc(C2=CC(=O)CC(c3ccco3)C2)c1 (stereo not given) | -3.2 | 8.5 | / | 20.3 | 31.4* | 2.4 | 3.2
Cc1cc(NS(=O)(=O)c2ccc(NC(=O)Cc3ccc(Cl)c(F)c3)cc2)no1 | / | / | / | 21.7 | 1.5 | / | /
Oc1ccc(Nc2nc(-c3ccccc3F)nc3ccccc23)cc1 | 9.1 | -2.7 | / | 1.3 | 0.0 | -5.1 | /
NC(=O)C1CCN(Cc2nc3cc(C(F)(F)F)ccc3c(=O)[nH]2)CC1 | 0.2 | -1.9 | / | 0.7 | 0.0 | 12.1 | /
COc1cc(C(=O)Nc2c(C(=O)O)[nH]c3ccccc23)cc(OC)c1OC | 2.1 | -5.2 | / | 26.4 | 2.0 | -8.3 | /
O=C1C=CC(=O)N1N(c1ccccc1)c1ccccc1 | 14.4 | 10.5 | 13.2 | 0.9 | 50.0* | -9.1 | 96.2*
CCN(CC)c1ccc(NC(=O)c2ccccc2)cc1S(=O)(=O)Nc1ccccc1OC | 5.4 | -6.9 | 2.1 | 15.9 | 26.6* | -2.9 | 10.1
CCC(=O)Nc1ccc(S(=O)(=O)Nc2cc(C)on2)cc1 | -6.7 | -3.5 | 17.1 | -0.6 | 3.6 | -1.7 | /
CCOC(=O)Cc1csc(-n2sc3ccccc3c2=O)n1 | -2.6 | 19.1 | 13.0 | 19.5 | 88.2* | 15.7 | 89.2*
C=CCn1c(NCCO)nc2sc3c(c2c1=O)CCC3 | -3.6 | 1.1 | 8.0 | 6.0 | 33.4* | -8.4 | 1.5
COc1ccc(S[C@]2(C(=O)N3CCCC3)CC(=O)N(C(=O)c3ccccc3)[C@@H]2c2ccc(OC)cc2)cc1 | / | / | / | 7.0 | 73.7* | / | 72.6*
CC1CC1C(=O)Nc1nc(-c2cccs2)c(-c2cccs2)s1 (stereo not given) | -6.8 | -8.6 | 3.1 | 22.4 | 27.2* | -1.1 | 9.2
SMILES | TLR9-MyD88 inh | ABHD5-PLIN5 inh | TLR4-MyD88 BLA | rCAG RNA binder | PRMT1 inh | NOD2-RIPK2 inh | PRMT1 inh conf
CC(C)N(CCNS(=O)(=O)c1ccc(Cl)cc1)C(C)C | -5.3 | 4.5 | -5.9 | -0.9 | 0.6 | -2.2 | /
O=C(CSC1=NNC(c2ccccn2)S1)Nc1cccc(Cl)c1 (stereo not given) | / | -15.1 | / | 11.7 | 61.0* | -8.9 | 40.9*
COc1ccc(-c2ccc3c(n2)CCCN3S(=O)(=O)c2ccc(C#N)cc2)cc1 | / | / | / | 4.0 | 45.0* | / | 26.1*
Cc1cc(C)cc(NC(=O)CSc2nc(N)c(NC(=O)c3cccs3)c(=O)[nH]2)c1 | -12.3 | 4.0 | -11.6 | 5.7 | 5.8 | -1.6 | /
COc1ccc2c(c1)OC[C@H]1[C@H]2N2C(=O)c3ccccc3NC(=O)[C@@]2(C)[C@H]1c1ccccc1 | 4.0 | -6.2 | / | 12.7 | 3.4 | -6.0 | /
CCn1c(SCC(=O)Nc2ccc(C)cc2)nnc1-c1ccccn1 | 1.9 | -3.2 | / | -2.3 | -1.5 | -6.4 | /
CC(C)(C)OC(=O)N1CCC(N[C@@H](Cc2ccccc2)C(=O)NCCc2c[nH]c3ccccc23)(C(=O)NC2CCCCC2)CC1 | / | / | / | / | -2.2 | / | /
COc1ccc2cc(C(c3nnnn3C(C)(C)C)N3CCSCC3)c(=O)[nH]c2c1 (stereo not given) | -4.1 | -25.2 | 2.0 | 8.7 | 34.4* | -5.4 | -6.1
Cc1ccc(N2CC(C(=O)Nc3cccc(S(=O)(=O)N4CCOCC4)c3)CC2=O)cc1 (stereo not given) | -8.9 | -3.8 | / | 6.5 | 0.7 | 8.5 | /
CCOC(=O)c1sc(NC(=O)C(C)C)c(C#N)c1C | -1.8 | -9.5 | 3.3 | -3.1 | 29.1* | -5.6 | 2.2
Cc1ccc(/C=N/n2c(-c3cccc(Cl)c3)n[nH]c2=S)o1 | / | -2.4 | / | 15.3 | 26.4* | -6.9 | 12.7
Cc1ccc(S(=O)(=O)N(C)C)cc1NC(=O)COC(=O)C1=COCCO1 | 10.9 | 3.4 | / | 1.2 | 5.6 | 1.6 | /
CCOC(=O)C1=C(CSc2nc3c(cc2C#N)CN(C)CC3)OC(N)=C(C#N)C1c1ccncc1 (stereo not given) | 5.8 | -1.7 | -0.8 | 26.9 | 24.8* | 0.2 | 10.2
S=c1[nH]c2cc(Cl)ccc2s1 | 0.6 | -4.6 | 3.3 | -0.9 | 47.4* | 10.3 | 7.4
Cc1[nH][nH]c(=O)c1C(c1cc(Br)ccc1O)c1c(C)[nH][nH]c1=O | -21.2 | -10.3 | / | -1.2 | -4.9 | -1.8 | /
